# Assay results as given in the supplement of paper PMC6522484.
# ± gives the standard deviation of the averaged measurements.
# How the values were obtained:
# DLD1 [1] = assay: cell viability (CellTiter-Glo) relative to plate median (fraction of plate median); higher = more viable cells; conditions: 5 µM; treatment time 24 h; reporter: 7TFP
# Procedure, shortened: (§1)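 Two independent replicates were averaged for each reported value. Library compounds were applied at a final 5 µM for 24 h to colorectal cancer cell lines stably expressing lentiviral TCF/Wnt firefly luciferase reporters. Firefly luciferase or CellTiterGlo luminescence from each well was normalised to the plate median.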
# HCT116 = assay: as above; conditions: 5 µM; treatment time 24 h; reporter: TCF4/Wnt
# Procedure, shortened: as §1
# SW480 [2] = assay: as above; conditions: 5 µM; treatment time 24 h; reporter: 7TFP
# Procedure, shortened: as §1
# DLD1 [3] = assay: TCF/Wnt firefly luciferase reporter signal relative to plate median (fraction of plate median); higher = higher Wnt reporter signal; conditions: 5 µM; treatment time 24 h; reporter: 7TFP
# Procedure, shortened: as §1
# SW480 [4] = assay: as above; conditions: 5 µM; treatment time 24 h; reporter: 7TFP
# Procedure, shortened: as §1
smiles,measurement,setting,value
Cc1c(Cl)cccc1Nc1ccccc1C(=O)O,cell viability,DLD1 [1],0.981 ± 0.041
same,cell viability,HCT116,1.04 ± 0.014
same,cell viability,SW480 [2],0.914 ± 0.039
same,TCF/Wnt firefly luciferase reporter signal,DLD1 [3],0.979 ± 0.12
same,TCF/Wnt firefly luciferase reporter signal,SW480 [4],0.862 ± 0.022
CCOC(=O)Nc1nc2ccccc2[nH]1,cell viability,DLD1 [1],1.03 ± 0.028
same,cell viability,HCT116,0.887 ± 0.016
same,cell viability,SW480 [2],1.06 ± 0.035
same,TCF/Wnt firefly luciferase reporter signal,DLD1 [3],0.971 ± 0.056
same,TCF/Wnt firefly luciferase reporter signal,SW480 [4],0.959 ± 0.0057
COc1ccc2c(=O)c(-c3cc4c(cc3OC)OCO4)coc2c1,cell viability,DLD1 [1],0.995 ± 0.093
same,cell viability,HCT116,1.01 ± 0.053
same,cell viability,SW480 [2],1.04 ± 0.035
same,TCF/Wnt firefly luciferase reporter signal,DLD1 [3],1.03 ± 0.042
same,TCF/Wnt firefly luciferase reporter signal,SW480 [4],1.14 ± 0.014
N#Cc1ccc2c(c1)N(CCCN1CCC(O)CC1)c1ccccc1S2,cell viability,DLD1 [1],0.991 ± 0.07
same,cell viability,HCT116,0.931 ± 0.053
same,cell viability,SW480 [2],1.01 ± 0.069
same,TCF/Wnt firefly luciferase reporter signal,DLD1 [3],0.981 ± 0.056
same,TCF/Wnt firefly luciferase reporter signal,SW480 [4],1.05 ± 0.071
"C[C@]12CCC[C@H](O1)c1c(cc3c(c1O)C(=O)c1c(O)cc(O)cc1C3=O)O2 [Averufin (Isoform B, Compound ID 7395)]",cell viability,DLD1 [1],1.09 ± 0.14
same,cell viability,HCT116,1.01 ± 0.014
same,cell viability,SW480 [2],1.03 ± 0.054
same,TCF/Wnt firefly luciferase reporter signal,DLD1 [3],1.02 ± 0.035
same,TCF/Wnt firefly luciferase reporter signal,SW480 [4],0.942 ± 0.14
CCCCNc1ccc(C(=O)OCCN(C)C)cc1,cell viability,DLD1 [1],1.04 ± 0.042
same,cell viability,HCT116,1.12 ± 0.085
same,cell viability,SW480 [2],1.02 ± 0.035
same,TCF/Wnt firefly luciferase reporter signal,DLD1 [3],1.1 ± 0.035
same,TCF/Wnt firefly luciferase reporter signal,SW480 [4],0.973 ± 0.0085
Nc1cc(C(Cl)=C(Cl)Cl)c(S(N)(=O)=O)cc1S(N)(=O)=O,cell viability,DLD1 [1],0.9995 ± 0.00071
same,cell viability,HCT116,1.125 ± 0.0071
same,cell viability,SW480 [2],1.03 ± 0.014
same,TCF/Wnt firefly luciferase reporter signal,DLD1 [3],1.17 ± 0.11
same,TCF/Wnt firefly luciferase reporter signal,SW480 [4],1.1 ± 0.078
CCCCC(CC)CN=C(N)N=C(N)NCCCCCCNC(N)=NC(N)=NCC(CC)CCCC (stereo not given),cell viability,DLD1 [1],0.971 ± 0.0057
same,cell viability,HCT116,0.924 ± 0.045
same,cell viability,SW480 [2],1.02 ± 0.014
same,TCF/Wnt firefly luciferase reporter signal,DLD1 [3],1.14 ± 0.028
same,TCF/Wnt firefly luciferase reporter signal,SW480 [4],1.1 ± 0.085
COc1cc(OC)c(-c2c(OC)cc(OC)cc2OC)c(OC)c1,cell viability,DLD1 [1],1.015 ± 0.0071
same,cell viability,HCT116,0.953 ± 0.14
same,cell viability,SW480 [2],1.02 ± 0.014
same,TCF/Wnt firefly luciferase reporter signal,DLD1 [3],0.926 ± 0.018
same,TCF/Wnt firefly luciferase reporter signal,SW480 [4],1.01
CC(=O)O[C@H]1C[C@@H](O)C(C)(C)[C@@H]2C[C@@H](OC(C)=O)[C@]3(C)[C@H](CC[C@@]4(C)[C@@H](c5ccoc5)OC(=O)[C@H]5O[C@@]534)[C@@]12C,cell viability,DLD1 [1],1.04 ± 0.069
same,cell viability,HCT116,0.947 ± 0.066
same,cell viability,SW480 [2],0.945 ± 0.016
same,TCF/Wnt firefly luciferase reporter signal,DLD1 [3],1.04 ± 0.067
same,TCF/Wnt firefly luciferase reporter signal,SW480 [4],0.978 ± 0.011
COc1ccc2c(c1)CC[C@@H]1[C@@H]2CC[C@]2(C)[C@@H](O)CC[C@@H]12,cell viability,DLD1 [1],0.928 ± 0.093
same,cell viability,HCT116,0.953 ± 0.15
same,cell viability,SW480 [2],1 ± 0.064
same,TCF/Wnt firefly luciferase reporter signal,DLD1 [3],0.885 ± 0.18
same,TCF/Wnt firefly luciferase reporter signal,SW480 [4],0.969 ± 0.16
C=C1CCC2C(CC2(C)C)C(=C)CC/C1=N/O (stereo not given),cell viability,DLD1 [1],1.03 ± 0.035
same,cell viability,HCT116,1.02 ± 0.11
same,cell viability,SW480 [2],1 ± 0.023
same,TCF/Wnt firefly luciferase reporter signal,DLD1 [3],1.095 ± 0.0071
same,TCF/Wnt firefly luciferase reporter signal,SW480 [4],0.907 ± 0.037
CC12CC3CC(C)(C1)CC(N)(C3)C2,cell viability,DLD1 [1],1.06 ± 0.16
same,cell viability,HCT116,1.05 ± 0.05
same,cell viability,SW480 [2],1.02 ± 0.014
same,TCF/Wnt firefly luciferase reporter signal,DLD1 [3],1.04 ± 0.064
same,TCF/Wnt firefly luciferase reporter signal,SW480 [4],1.04 ± 0.064
C[C@]12C=CC(=O)C=C1CC[C@@H]1[C@@H]2[C@@H](O)C[C@@]2(C)[C@H]1CC[C@]2(O)C(=O)COP(=O)(O)O,cell viability,DLD1 [1],1.04 ± 0.021
same,cell viability,HCT116,1
same,cell viability,SW480 [2],0.943 ± 0.033
same,TCF/Wnt firefly luciferase reporter signal,DLD1 [3],1.04 ± 0.14
same,TCF/Wnt firefly luciferase reporter signal,SW480 [4],1.06 ± 0.014
CO[C@H]1C=C[C@@]23c4cc5c(cc4CN(C[C@@H]2O)[C@H]3C1)OCO5,cell viability,DLD1 [1],0.864 ± 0.075
same,cell viability,HCT116,0.847 ± 0.069
same,cell viability,SW480 [2],0.862 ± 0.035
same,TCF/Wnt firefly luciferase reporter signal,DLD1 [3],0.857 ± 0.057
same,TCF/Wnt firefly luciferase reporter signal,SW480 [4],0.901 ± 0.18
COC(=O)C(O)c1ccccc1 (stereo not given),cell viability,DLD1 [1],1.04 ± 0.021
same,cell viability,HCT116,1.11
same,cell viability,SW480 [2],1.07 ± 0.035
same,TCF/Wnt firefly luciferase reporter signal,DLD1 [3],1.04 ± 0.042
same,TCF/Wnt firefly luciferase reporter signal,SW480 [4],0.876 ± 0.019
CCOC(=O)c1c(C)cc(O)c(C=O)c1O,cell viability,DLD1 [1],0.945 ± 0.05
same,cell viability,HCT116,1.08 ± 0.014
same,cell viability,SW480 [2],0.9445 ± 0.005
same,TCF/Wnt firefly luciferase reporter signal,DLD1 [3],0.865 ± 0.11
same,TCF/Wnt firefly luciferase reporter signal,SW480 [4],0.861 ± 0.11
COc1ccc(-c2cc(=O)c3c(O)cc(OC)c(OC)c3o2)c(OC)c1,cell viability,DLD1 [1],0.978 ± 0.088
same,cell viability,HCT116,0.988 ± 0.016
same,cell viability,SW480 [2],1.02 ± 0.064
same,TCF/Wnt firefly luciferase reporter signal,DLD1 [3],0.9025 ± 0.005
same,TCF/Wnt firefly luciferase reporter signal,SW480 [4],0.896 ± 0.067
C[C@]12CCC(=O)C=C1CC[C@@H]1[C@@H]2C(=O)C[C@@]2(C)[C@H]1CC[C@]2(O)C(=O)CO,cell viability,DLD1 [1],0.888 ± 0.14
same,cell viability,HCT116,1.02 ± 0.12
same,cell viability,SW480 [2],0.957 ± 0.0057
same,TCF/Wnt firefly luciferase reporter signal,DLD1 [3],0.914 ± 0.093
same,TCF/Wnt firefly luciferase reporter signal,SW480 [4],0.761 ± 0.013
O=c1c(-c2ccc(O)cc2)coc2cc(O)ccc12 [Daidzein (Biofocus)],cell viability,DLD1 [1],1.02 ± 0.03
same,cell viability,HCT116,1.16 ± 0.11
same,cell viability,SW480 [2],1.05 ± 0.057
same,TCF/Wnt firefly luciferase reporter signal,DLD1 [3],1.11 ± 0.11
same,TCF/Wnt firefly luciferase reporter signal,SW480 [4],0.976 ± 0.091
COC(=O)c1c(C)cc(OC(=O)c2c(C)cc(O)c(C=O)c2O)c(C)c1O,cell viability,DLD1 [1],1.06 ± 0.021
same,cell viability,HCT116,1.07 ± 0.092
same,cell viability,SW480 [2],1.06 ± 0.064
same,TCF/Wnt firefly luciferase reporter signal,DLD1 [3],1 ± 0.14
same,TCF/Wnt firefly luciferase reporter signal,SW480 [4],1.04 ± 0.028
Nc1ccc(S(=O)(=O)Nc2cnc3ccccc3n2)cc1,cell viability,DLD1 [1],0.996 ± 0.02
same,cell viability,HCT116,1.07 ± 0.028
same,cell viability,SW480 [2],1 ± 0.08
same,TCF/Wnt firefly luciferase reporter signal,DLD1 [3],1.11 ± 0.085
same,TCF/Wnt firefly luciferase reporter signal,SW480 [4],1.045 ± 0.0071
CCC1(c2ccccc2)C(=O)NCNC1=O,cell viability,DLD1 [1],1.02 ± 0.029
same,cell viability,HCT116,0.994 ± 0.15
same,cell viability,SW480 [2],1 ± 0.025
same,TCF/Wnt firefly luciferase reporter signal,DLD1 [3],0.978 ± 0.1
same,TCF/Wnt firefly luciferase reporter signal,SW480 [4],1.06 ± 0.028
O=c1c(O)c(-c2ccc(O)c(O)c2)oc2c(O[C@@H]3O[C@H](CO)[C@@H](O)[C@H](O)[C@H]3O)c(O)cc(O)c12,cell viability,DLD1 [1],0.99 ± 0.057
same,cell viability,HCT116,0.905 ± 0.22
same,cell viability,SW480 [2],0.976 ± 0.033
same,TCF/Wnt firefly luciferase reporter signal,DLD1 [3],1.1 ± 0.078
same,TCF/Wnt firefly luciferase reporter signal,SW480 [4],0.997 ± 0.061
NCCCC[C@H](N[C@@H](CCc1ccccc1)C(=O)O)C(=O)N1CCC[C@H]1C(=O)O,cell viability,DLD1 [1],1.03 ± 0.05
same,cell viability,HCT116,1.01 ± 0.07
same,cell viability,SW480 [2],1.003 ± 0.0099
same,TCF/Wnt firefly luciferase reporter signal,DLD1 [3],0.9065 ± 0.00071
same,TCF/Wnt firefly luciferase reporter signal,SW480 [4],0.827 ± 0.069
C[C@H]1O[C@@H](O[C@H]2[C@@H](O)C[C@H](O[C@H]3[C@@H](O)C[C@H](O[C@H]4CC[C@@]5(C)[C@H](CC[C@@H]6[C@@H]5C[C@@H](O)[C@]5(C)[C@@H](C7=CC(=O)OC7)CC[C@]65O)C4)O[C@@H]3C)O[C@@H]2C)C[C@H](O)[C@@H]1O,cell viability,DLD1 [1],0.838 ± 0.068
same,cell viability,HCT116,0.282 ± 0.23
same,cell viability,SW480 [2],0.855 ± 0.053
same,TCF/Wnt firefly luciferase reporter signal,DLD1 [3],0.151 ± 0.15
same,TCF/Wnt firefly luciferase reporter signal,SW480 [4],0.221 ± 0.094
C#CCCCCCCCCCCCC(O)CC(O)CO.C=CCCCCCCCCCCCC(O)CC(O)CO (stereo not given),cell viability,DLD1 [1],1.015 ± 0.0071
same,cell viability,HCT116,0.974 ± 0.0099
same,cell viability,SW480 [2],1.01 ± 0.051
same,TCF/Wnt firefly luciferase reporter signal,DLD1 [3],1.05 ± 0.18
same,TCF/Wnt firefly luciferase reporter signal,SW480 [4],0.974 ± 0.11
Nc1cc(-c2ccncc2)c[nH]c1=O,cell viability,DLD1 [1],1.03 ± 0.042
same,cell viability,HCT116,0.99 ± 0.057
same,cell viability,SW480 [2],0.928
same,TCF/Wnt firefly luciferase reporter signal,DLD1 [3],0.903 ± 0.032
same,TCF/Wnt firefly luciferase reporter signal,SW480 [4],0.94 ± 0.054
COc1ccc([C@@H]2CC(=O)c3c(O)cc(O[C@@H]4O[C@H](CO[C@@H]5O[C@@H](C)[C@H](O)[C@@H](O)[C@H]5O)[C@@H](O)[C@H](O)[C@H]4O)cc3O2)cc1O,cell viability,DLD1 [1],0.995 ± 0.0014
same,cell viability,HCT116,0.973 ± 0.038
same,cell viability,SW480 [2],1.02 ± 0.014
same,TCF/Wnt firefly luciferase reporter signal,DLD1 [3],1.04 ± 0.17
same,TCF/Wnt firefly luciferase reporter signal,SW480 [4],0.988 ± 0.031
